Bioassay records (PubChem BioAssay)
PLC-beta3 inh = human PLC-beta3 inhibitors, primary screen, biochemical, fluorescence. 1-phosphatidylinositol 4,5-bisphosphate phosphodiesterase beta-3 (Homo sapiens), Q01970. Purified PLC-beta3, fluorogenic substrate. inhibition, % at 12.2 µM. 0.18% of 370,000 active; in the data active = inhibition above about 11%
proKLK7 act = proKLK7 zymogen activators, primary screen, biochemical, fluorescence intensity; 0.9% of 370,000 active; activation, % at 7 µM; purified proKLK7, EDANS-DABCYL substrate fluorescence; 100% is mature enzyme control, 0% vehicle;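 active = activation above the mean of all tested compounds plus 3 SD, computed per campaign excluding outliers beyond control limits, cut at about 13% in these data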
Target sequence (P49862 whole entry, looked up): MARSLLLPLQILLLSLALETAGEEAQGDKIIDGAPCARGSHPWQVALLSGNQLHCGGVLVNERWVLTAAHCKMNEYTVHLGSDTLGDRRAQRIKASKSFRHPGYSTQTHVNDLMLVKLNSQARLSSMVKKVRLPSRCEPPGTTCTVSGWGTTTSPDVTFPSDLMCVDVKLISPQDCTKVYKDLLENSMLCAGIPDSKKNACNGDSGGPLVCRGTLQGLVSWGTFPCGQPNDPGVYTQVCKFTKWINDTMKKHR
PLC-gamma1 inh = PLC-gamma1 enzyme inhibitors, primary screen, biochemical, fluorescence, purified enzyme; fluorogenic substrate; inhibition, % at 12.2 µM; 0.84% of 370,000 active
ADAM10 inh = human ADAM10 inhibitors, primary screen, biochemical, QFRET, HTS | Disintegrin and metalloproteinase domain-containing protein 10 (Homo sapiens), O14672 | recombinant ADAM10, EDANS/DABCYL FRET peptide cleavage, 3 h | inhibition, % at 7 µM | 0.62% of 370,000 active;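 active = inhibition above a per-campaign cutoff equal to the mean of compounds falling between control-based bounds plus 3 SD, cut at about 20% in these data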
ADAM17 inh = ADAM17 inhibitors, primary screen, biochemical, QFRET; recombinant ADAM17, EDANS/DABCYL FRET peptide cleavage; inhibition, % at 6.95 µM; 0.83% of 370,000 active;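 active = inhibition above the mean of compounds lying between control limits plus 3 SD, set per campaign, cut at about 8.5% in these data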
PLCgamma1 ctr = PLC-gamma1 enzyme inhibitors, counter-screen for PLC-beta3 inhibitor project, biochemical, fluorescence; shares compounds with PLC-gamma1 inh; purified PLC-gamma1, fluorogenic substrate; inhibition, % at 12.3 µM; 3.1% of 3,300 active; AID 743258, 2014
PLCbeta3 conf = PLC-beta3 inhibitor confirmation, biochemical, fluorescence, purified enzyme; fluorogenic substrate fluorescence; 1% of 3,300 active; shares compounds with PLC-gamma1 inh; AID 743261, 2014; inhibition, % at 12.3 µM; in the data active = inhibition above about 11%
Each line names hits and unclear results; the compound was inactive in the other large screens (follow-up assays come after a bar, where shown). Rows were chosen to be rich in hits. Some 2.9% of all compounds tested hit in one or more screens of this group. Rule as the data show it, unless noted: active = inhibition above about 9.5%; inactive = the rest.

CCC(CC)C(=O)Nc1nnc(S(=O)(=O)N(CC)c2ccc(OC)cc2)s1	none
CCN(CC(=O)NC1CCS(=O)(=O)C1)C(=O)/C=C/c1cccs1 (stereo unspecified)	none
N#Cc1cccc(NC(=O)OCCN2C(=O)CCC23CCC(c2ccc(Cl)cc2)CC3)c1 (stereo unspecified)	none
N#Cc1c2n(c3c(=O)n(Cc4ccccc4Cl)cnc13)CCCCC2	none
Cc1cc(Cl)c(S(=O)(=O)N2CCCC2)cc1OCC(=O)NC1CCCCC1	PLC-beta3 inh 12 | PLCgamma1 ctr inactive | PLCbeta3 conf inactive
C/C=C/C(=O)Nc1cccc(C2=NOC3(C2)C[C@@H](C(N)=O)N(C(=O)c2cc([N+](=O)[O-])cc([N+](=O)[O-])c2C)C3)c1 (stereo partly specified)	PLC-gamma1 inh 11 | PLCgamma1 ctr inactive | PLCbeta3 conf inactive
CS(=O)(=O)N(CC(=O)NCCSCc1ccccc1Cl)c1ccc(F)cc1	PLC-gamma1 inh 12.7 | PLCgamma1 ctr inactive | PLCbeta3 conf inactive
CN1CCn2cnc(C(=O)Nc3ccc(CNC(=O)OC(C)(C)C)cc3)c2C1=O	none
O=C(NCc1cccc2[nH]ccc12)C1CCC(=O)N(CCc2ccccc2)C1 (stereo unspecified)	none
O=C(c1cccc(S(=O)(=O)N2CCOCC2)c1)N(CCO)Cc1ccccc1	PLC-gamma1 inh 10 | PLCgamma1 ctr inactive | PLCbeta3 conf inactive
CCOc1ccc(NC(=O)CN(C)C(=O)c2ccc(C)o2)cc1OCC	PLC-gamma1 inh 15 | PLCgamma1 ctr inactive | PLCbeta3 conf inactive
COC(=O)[C@]12C[C@H](CC(=O)NCCC(C)C)C(=O)N(Cc3cccc4ccccc34)C1=C[C@H](C1CCCC1)O[C@@H]2C	none
C=CCc1cccc2cc(C(=O)NC3=C(C#N)CCC3)c(=O)oc12	none
Cc1cc(C)c(S(=O)(=O)Nc2ccc(O)cc2)c(C)c1	none
COc1ccc(/C=N\NC(=O)c2cccc(Br)c2)c(OC)c1	none
Cc1nc(Nc2c(Cl)cccc2Cl)sc1C(=O)Nc1ccccc1	PLC-gamma1 inh 9.6 | PLCgamma1 ctr inactive | PLCbeta3 conf inactive
O=C(c1ccccc1)N1CCN(C2CCCCCC2)CC1	PLC-gamma1 inh 14 | PLCgamma1 ctr inactive | PLCbeta3 conf inactive
CN(CCc1ccccn1)C1CCCN(S(=O)(=O)c2ccc(F)c(Cl)c2)C1 (stereo unspecified)	PLC-gamma1 inh 11 | PLCgamma1 ctr inactive | PLCbeta3 conf inactive
Cn1c(Cn2c(=O)sc3ccccc32)nnc1SCC(=O)N1CCCc2ccccc21	none
O=c1c(Cc2ccc(F)cc2)c(O)ccn1CC1CCCO1 (stereo unspecified)	none
COc1cccc(CC(=O)N2CCN(S(=O)(=O)c3ccc(Br)cc3)CC2)c1	PLC-gamma1 inh 12.1 | PLCgamma1 ctr inactive | PLCbeta3 conf inactive
COc1ccc(N2CCN(CCNC(=O)c3ccc(NC(=O)C4CCCO4)cc3)CC2)cc1 (stereo unspecified)	PLC-gamma1 inh 10.5 | PLCgamma1 ctr inactive | PLCbeta3 conf inactive
O=c1cc(SCc2ccccc2)nc[nH]1	PLC-gamma1 inh 12 | PLCgamma1 ctr inactive | PLCbeta3 conf inactive
CCOc1cc(CN2CCN(c3cccc(C(F)(F)F)c3)CC2)ccc1O	PLC-gamma1 inh 9.7 | PLCgamma1 ctr inactive | PLCbeta3 conf inactive
CC(C)(Oc1ccc(Cl)cc1)C(=O)Nc1cccc(S(=O)(=O)NC2=NCCC2)c1	none
Cc1nn(C)c(Oc2ccccc2)c1CCNC(=O)C(C)(C)C	PLC-gamma1 inh 11 | PLCgamma1 ctr inactive | PLCbeta3 conf inactive
C(=N/Nc1nccs1)/c1cccnc1	none
CN1C(=O)c2cccc3c(S(=O)(=O)Nc4ccc(O)c(C(=O)O)c4)ccc1c23	none
C[N+](C)(C)CCOC(N)=O	PLC-gamma1 inh 10.9 | PLCgamma1 ctr inactive | PLCbeta3 conf inactive
Cc1ccc(S(=O)(=O)N2CCOC2CNC(=O)C(=O)NCCc2ccccc2)cc1 (stereo unspecified)	none
CC(=O)Nc1ccc(NC(=O)c2ccc(N(Cc3ccccc3C)S(C)(=O)=O)cc2)cc1	PLC-gamma1 inh 14.0 | PLCgamma1 ctr inactive | PLCbeta3 conf inactive
O=C(O)c1ccc(N2C(=O)C3ON(c4ccccc4)C(c4ccccc4F)C3C2=O)cc1 (stereo unspecified)	none
COC(=O)c1ccccc1NC(=O)Cn1cnc2c1c(=O)n(C)c(=O)n2C	PLC-gamma1 inh 10 | PLCgamma1 ctr inactive | PLCbeta3 conf inactive
O=C(O)c1cccc(S(=O)(=O)NCC2COc3ccccc3O2)c1 (stereo unspecified)	PLC-gamma1 inh 9.8 | PLCgamma1 ctr inactive | PLCbeta3 conf inactive
CCCCN1C2=C(C(=O)CC(C)(C)C2)C(c2ccccc2)C2=C1c1ccccc1C2=O (stereo unspecified)	none
CN(C)CCN1C(=O)C(=O)/C(=C(/O)c2ccc(S(=O)(=O)N3CCOCC3)cc2)C1c1ccc(Br)cc1 (stereo unspecified)	PLC-gamma1 inh 11.5 | PLCgamma1 ctr inactive | PLCbeta3 conf inactive
Nc1nc2ncc(C(=O)c3cc(Cl)cc(Cl)c3O)cc2s1	none
Cc1ccc(C)c(S(=O)(=O)NCC(=O)NCc2ccco2)c1	none
CC1=C(C)CC(C(=O)NNC(=O)c2ccccc2)C(C(=O)O)C1 (stereo unspecified)	PLC-gamma1 inh 11.2 | PLCgamma1 ctr inactive | PLCbeta3 conf inactive
C[C@H](O)[C@@H]1CN2CCc3c([nH]c4ccccc34)[C@@H]2C[C@@H]1N(C)Cc1cc(Cl)cc(Cl)c1	none
COc1ccc(C(=O)Nc2ccc(S(=O)(=O)N3CCCC3)cc2)cc1	none
C/C=C/C=C\C(=O)Nc1cccc(C2=NOC3(C2)C[C@@H](C(N)=O)N(C(=O)c2cc([N+](=O)[O-])cc([N+](=O)[O-])c2)C3)c1 (stereo partly specified)	none
CCCSc1nc(C)c(CC(=O)OCC)c(=O)[nH]1	PLC-gamma1 inh 9.7 | PLCgamma1 ctr inactive | PLCbeta3 conf inactive
COC(=O)CCCCCCCCC(O)CN1CCCCC1 (stereo unspecified)	PLC-beta3 inh 12 | PLCgamma1 ctr inactive | PLCbeta3 conf inactive
Cc1ccc(C(=O)CSc2nnc(-c3ccccc3)n2-c2ccccc2)o1	none
O=C(Nc1ccccc1)C1CCN(C(=O)c2ccccc2)CC1	PLC-beta3 inh 12 | PLCgamma1 ctr inactive | PLCbeta3 conf inactive
O=C(c1ccco1)N1CCN(C(=O)C2CC(c3ccccc3F)=NO2)CC1 (stereo unspecified)	PLC-gamma1 inh 14 | PLCgamma1 ctr inactive | PLCbeta3 conf inactive
CCCCNC(=O)C1(C)CCCCN1C(=O)c1cc2ccccc2s1 (stereo unspecified)	PLC-beta3 inh 13.1 | PLCgamma1 ctr inactive | PLCbeta3 conf inactive
Cc1ccc2nc(NC(=O)C3CCN(S(=O)(=O)c4cnc[nH]4)CC3)sc2c1	PLC-gamma1 inh 9.6 | PLCgamma1 ctr inactive | PLCbeta3 conf inactive
Cc1cc(NCCCN(C)C)n2nc(-c3cccs3)cc2n1	none
O=C(CN1C(=O)c2ccccc2C1=O)N(CCO)Cc1ccccc1	none
CCOC(=O)[C@]12CCCC=C1N(Cc1ccc(Cl)cc1Cl)C(=O)[C@H](CC(=O)N1CCC(c3ccccc3)CC1)C2	none
CCOC(=O)c1c(NC(=O)C2CCCN(S(=O)(=O)c3ccc(C)cc3)C2)sc2c1CCCC2 (stereo unspecified)	PLC-gamma1 inh 15 | PLCgamma1 ctr inactive | PLCbeta3 conf inactive
